Several values for one entry are separate records, joined by “and”; a condition that tells them apart may be missing. Equal entries are not always repeated. Results filed as inconclusive are left out. Some structures have more than one record in an assay (separate samples or runs), and their calls can disagree. Activity calls are given as the source filed them.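 Rule for the calls, unless noted: active = mean z-score across replicates of 1.96 or higher in either the MELAS or the Rieske mutant cell line; inactive = the rest.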
Experiments:
[1] = viability loss in pontine glioma line – cell-based, SU-DIPG-XXV, MIPE5.0, CellTiter-Glo, qHTS, dose response (AID 1347065; cut-off not given, nearly all actives have AC50 up to about 26 µM;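 note: cells exposed to compound for 48 hours before ATP readout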); settings: CellTiter-Glo ATP luminescence
[2] = SU-DIPG-VI glioma cell viability, MIPE4.0 library, CellTiter-Glo luminescence, qHTS (AID 1347066; cut-off not given, nearly all actives have AC50 up to about 30 µM;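 note: cells exposed to compound for 48 hours before readout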); settings: CellTiter-Glo ATP luminescence
[3] = JHH-DIPG-1 glioma cell viability, MIPE5.0 library, CellTiter-Glo luminescence, qHTS (AID 1347067; cut-off not given, nearly all actives have AC50 up to about 26 µM;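 note: cells exposed to compound for 48 hours before readout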); settings: JHH-DIPG-1 glioma viability, CellTiter-Glo ATP luminescence
[4] = SU-DIPG-XXV glioma cell viability, MIPE5.0 library, qHTS (AID 1347068; cut-off not given, nearly all actives have IC50 up to about 30 µM)
[5] = survival rescue of mitochondrial mutant cells in low glucose, primary screen, MELAS cybrids, Rieske KO mouse fibroblasts, CellTiter-Glo (AID 1508586);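 note: z relative to plate mean and SD of compound and empty wells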
[6] = target: NAD(+) hydrolase SARM1 (Homo sapiens) (UniProt Q6SZW1); test: SARM1 TIR NADase inhibitors, cell lysate, NAD-Glo luminescence (AID 1508614;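 active = compound whose remaining NAD level is above about 45 nM, limit read from the data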;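 note: higher remaining NAD means stronger inhibition of SARM1 NADase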); settings: SAM-TIR HEK293T lysate NADase, at 1 µM, stronger effect = higher value
Sequence of NAD(+) hydrolase SARM1 (Homo sapiens) (Q6SZW1 whole entry, looked up): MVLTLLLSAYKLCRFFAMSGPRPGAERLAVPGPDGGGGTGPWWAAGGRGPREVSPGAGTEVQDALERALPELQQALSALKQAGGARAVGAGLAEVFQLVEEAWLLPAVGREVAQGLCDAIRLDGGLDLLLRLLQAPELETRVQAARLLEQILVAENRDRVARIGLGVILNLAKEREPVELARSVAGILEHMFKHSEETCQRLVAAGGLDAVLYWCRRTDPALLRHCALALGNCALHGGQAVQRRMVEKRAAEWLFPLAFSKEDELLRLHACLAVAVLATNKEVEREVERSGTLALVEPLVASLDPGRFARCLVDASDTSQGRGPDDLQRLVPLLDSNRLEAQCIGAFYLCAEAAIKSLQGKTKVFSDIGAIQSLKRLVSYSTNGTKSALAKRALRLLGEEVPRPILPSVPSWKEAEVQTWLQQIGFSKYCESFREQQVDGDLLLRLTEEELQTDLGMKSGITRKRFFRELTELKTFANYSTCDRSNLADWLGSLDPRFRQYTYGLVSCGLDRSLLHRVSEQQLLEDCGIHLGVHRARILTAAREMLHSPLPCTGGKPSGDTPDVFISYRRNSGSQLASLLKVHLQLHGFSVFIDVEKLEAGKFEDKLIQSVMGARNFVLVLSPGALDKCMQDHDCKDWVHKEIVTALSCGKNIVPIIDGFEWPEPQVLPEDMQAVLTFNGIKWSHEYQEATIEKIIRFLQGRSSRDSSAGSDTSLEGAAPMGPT

[7] = viability rescue of complex I mutant cybrids, primary screen, cell-based, galactose medium, ATP luminescence (AID 1645843;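 active = z-score of at least 1.8 in each of two replicates, scored against plate mean and spread of sample wells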;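 note: positive z means more ATP and so rescue of galactose-driven cybrid death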); settings: complex I mutant cybrid cells, 72 h, stronger effect = higher value
[8] = phospholipid biosynthesis inhibitors in animal cells, primary screen, cell-based, LOPAC library, screen 4 (AID 1347384; call rule not given here); settings: phospholipid biosynthesis inhibition screen, at 10 µM
[9] = target: Mitogen-activated protein kinase 7 (Homo sapiens) (UniProt Q13164); test: ERK5 transactivation activators in reporter cells, primary screen, cell-based, HTS (AID 1508626;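 active = luciferase signal above three times the same-plate solvent-only control wells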;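 note: luciferase driven by Gal4-ERK5 fusion binding five Gal4 sites before minimal TATA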); settings: HeLa Gal4-ERK5 transactivation, 18 h, at 5 µM, stronger effect = higher value
Sequence of Mitogen-activated protein kinase 7 (Homo sapiens) (Q13164 whole entry, looked up, the tested form may be a part): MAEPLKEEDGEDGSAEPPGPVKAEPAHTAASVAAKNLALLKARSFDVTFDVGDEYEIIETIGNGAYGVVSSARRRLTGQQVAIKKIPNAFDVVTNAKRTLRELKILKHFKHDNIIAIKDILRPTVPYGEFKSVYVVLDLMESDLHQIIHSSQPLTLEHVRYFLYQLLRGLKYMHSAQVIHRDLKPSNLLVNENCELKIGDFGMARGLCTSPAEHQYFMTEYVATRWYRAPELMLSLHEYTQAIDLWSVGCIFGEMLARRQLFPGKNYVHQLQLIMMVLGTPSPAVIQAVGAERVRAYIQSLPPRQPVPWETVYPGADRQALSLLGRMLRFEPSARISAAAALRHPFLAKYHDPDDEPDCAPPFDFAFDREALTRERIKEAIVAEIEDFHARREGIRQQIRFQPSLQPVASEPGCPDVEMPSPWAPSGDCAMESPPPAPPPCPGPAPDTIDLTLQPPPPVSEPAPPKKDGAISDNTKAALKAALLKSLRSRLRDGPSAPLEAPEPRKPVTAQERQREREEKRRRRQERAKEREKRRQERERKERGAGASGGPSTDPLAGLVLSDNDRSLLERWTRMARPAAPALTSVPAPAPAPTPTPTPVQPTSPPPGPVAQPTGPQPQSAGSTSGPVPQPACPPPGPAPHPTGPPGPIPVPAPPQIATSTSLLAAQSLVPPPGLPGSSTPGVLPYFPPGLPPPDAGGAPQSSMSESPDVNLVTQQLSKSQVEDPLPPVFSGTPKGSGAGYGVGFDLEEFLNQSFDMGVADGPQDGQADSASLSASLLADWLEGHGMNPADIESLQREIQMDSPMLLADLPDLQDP

[10] = MELAS cybrid survival, CellTiter-Glo 48 h, stronger effect = higher value
[11] = Rieske KO mouse fibroblast survival, CellTiter-Glo 72 h

Compound	outcome [1]	outcome [2]	outcome [3]	outcome [4]	z-score [5, 10]	z-score [5, 11]	remaining NAD [6]	z-score [7]	outcome [8]	luciferase signal [9]
CCC1=C(C)CN(C(=O)NCCc2ccc(S(=O)(=O)NC(=O)NC3CCC(C)CC3)cc2)C1=O (stereo not given)	inactive	inactive	inactive	inactive	-0.439 (inactive) and 0.644 (inactive) and 0.245	0.486 and 0.124 and 2.28	10 nM (inactive)	2.29 (active) and 6.57 (active) and 1.99 (inactive)		
COc1ccc(CCN(C)CCCC(C#N)(c2ccc(OC)c(OC)c2)C(C)C)cc1OC (stereo not given)	inactive	inactive	inactive	inactive	-1.23 (inactive) and 0.18 (inactive) and -0.391 (inactive)	-2.03 and 0.282 and -0.248	10 nM (inactive)		inactive	96 AU (inactive)
NC(=O)OCC(COC(N)=O)c1ccccc1	inactive	inactive	inactive	inactive	0.426 (inactive) and -0.303 (inactive)	0.386 and -0.256		0.13 (inactive) and 0.59 (inactive) and 0.445 (inactive)	inactive	112 AU (inactive)
CC(=O)Oc1ccccc1C(=O)O	inactive	inactive	inactive	inactive	-0.282 (inactive) and -0.31 (inactive) and 0.455 (inactive)	0.817 and -0.843 and -0.759	10 nM (inactive)	0.51 (inactive) and 0.115 (inactive)	inactive	92 AU (inactive)
CCOC(=O)c1ncn2c1CN(C)C(=O)c1cc(F)ccc1-2	inactive	inactive	inactive	inactive	0.109 (inactive) and 0.0778 (inactive)	0.977 and -0.775	10 nM (inactive)		inactive	60 AU (inactive)

From PubChem BioAssay
